Here are results for nine molecules from PubChem BioAssay (NCATS).

Molecules are shown by their SMILES. Records with an inconclusive call do not appear. The source made the active and inactive calls. Unless noted, calls follow the shape of the full dose curve.

Assay [1] can be described thus: qHTS for Inhibitors of the Functional Ribonucleoprotein Complex (vRNP) of Lassa (LASV) Arenavirus: Viability assay - alamar blue signal for LASV Primary Screen (AID 1347083; calls by dose curve; tested in HEK293 reporter line; also: nearly all actives have a fitted effect of over 80% in size; also: potency is read from the fitted curve at half-maximal effect). (Quantitative high-throughput screening tests each substance at several concentrations.)
The nature of assay [2]: qHTS for Inhibitors of the Functional Ribonucleoprotein Complex (vRNP) of Lymphocytic Choriomeningitis Arenaviruses (LCMV): Viability assay - alamar blue signal for LCMV Primary Screen (AID 1347085; calls by dose curve; tested in HEK293 reporter line; also: nearly all actives have a fitted effect of over 80% in size; also: potency is read from the fitted curve at half-maximal effect).
Assay [3] concerns the target Nucleoprotein (Lymphocytic choriomeningitis virus (strain Armstrong)) (UniProt P09992). Kind of assay: qHTS for Inhibitors of the Functional Ribonucleoprotein Complex (vRNP) of Lymphocytic Choriomeningitis Arenaviruses (LCMV): LCMV Primary Screen - GLuc reporter signal (AID 1347086). Also: potency is read from the fitted curve at half-maximal effect; nearly all actives have a fitted effect of over 70% in size.
Assay [4] can be described thus: Cytotoxicity counterscreen for inhibitors of SARS-CoV-2 cell entry (AID 1645845). Also: nearly all actives have a fitted effect of over 50% in size. In short, it runs like this:
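Counterscreen run in the same HEK293-ACE2 line as the pseudotyped-particle entry assay, without particles. Viability after 48 h at 37 C was read as ATP luminescence, scaled between cell-containing and cell-free wells.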
A general note: A counterscreen serves to expose hits that act by an unwanted route or on another target.

Assay [5] can be described thus: Primary qHTS to identify inhibitors of SARS-CoV-2 cell entry (AID 1645846). Also: nearly all actives have a fitted effect of over 45% in size. Also: potency is read from the fitted curve at half-maximal effect. To be noted: activity change, negative = inhibition: at 57.1 µM (top of the series) unless noted. In short, it runs like this: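 Luminescence readout (Bright-Glo luciferase) 48 h after pseudoparticle addition. HEK293-ACE2 cells, 1500/well; compound pre-incubation 1 h; Normalized to spike PP and bald PP.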

Assay [6] deals with Alpha-galactosidase (Coffea arabica) (UniProt Q42656). Kind of assay: Counterscreen for Glucocerebrosidase Inhibitors: qHTS Assay for Coffee Bean alpha-Galactosidase at pH 4.5 (AID 957; active = well fitted curve in the direction sought with a large enough effect; an effect the other way counts as inactive or inconclusive;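 also: plate controls were enzyme alone for no effect and no enzyme for full effect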). The gist of the method:
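Fluorogenic qHTS at pH 4.5 (citrate buffer with Tween-20): 2 nM enzyme, 80 uM 4-MU-alpha-galactoside substrate, compound titrated 0.7 nM to 77 uM, 20 min room temperature. Glycine/NaOH stop; 4-MU read Ex 365/Em 440; Hill-equation AC50 against no-enzyme and enzyme controls.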

Assay [7] has the same target. Put plainly: Counterscreen for Glucocerebrosidase Inhibitors: qHTS Assay for Coffee Bean alpha-Galactosidase at pH 5.9 (AID 998; active = well fitted curve in the direction sought with a large enough effect; an effect the other way counts as inactive or inconclusive;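 also: plate controls were uninhibited enzyme for no effect and no-enzyme basal signal for full effect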). In short, it runs like this: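 Enzyme 2 nM + cpd (0.7 nM–77 uM titration) + 4-MU-alpha-Gal 80 uM, pH 5.9 citrate/Tween-20, RT 20 min, NaOH/glycine stop pH 10, fluor 365/440. Normalized to no-enzyme and full-activity controls; Hill-fit AC50.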

A short description of assay [8]: Primary qHTS for Huh7 cytotoxicity: counterscreen for inhibitors of MERS-S pseudotyped particle cell entry (AID 1479147). To be noted: outcome: dose series up to 57.1 µM unless noted.
Assay [9] can be described thus: Primary qHTS for Vero E6 cytotoxicity: counterscreen for inhibitors of SARS-S pseudo-typed particle cell entry (AID 1479150). As to conditions: outcome: dose series up to 57.1 µM unless noted.
Assay [10] can be described thus: Inducers of the Endoplasmic Reticulum Stress Response (ERSR) in human glioma: Validation (AID 504836; active = well fitted curve in the direction sought with a large enough effect; an effect the other way counts as inactive or inconclusive; also: 0% is about no effect). The gist of the method: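 Stably transfected U87-MG glioma cells carrying a GRP78-based luciferase sensor; 16 h compound incubation. Luminescence end-point read 10 min after Bright-Glo addition at room temperature.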
Assay [11] can be described thus: Primary qHTS for inhibitors of SARS-S pseudo-typed particle cell entry (AID 1479145). Also: % is scaled to controls: 0 for no effect and ±100 for the full control effect; nearly all actives have a fitted effect of over 45% in size.
The nature of assay [12]: Primary qHTS for inhibitors of MERS-S pseudo-typed particle cell entry (AID 1479149). Also: nearly all actives have a fitted effect of over 60% in size. As to activity change, negative = inhibition: % is scaled to controls: 0 for no effect and ±100 for the full control effect.
Assay [13] is described as follows: qHTS for differential inhibitors of proliferation of Plasmodium falciparum line 3D7 (AID 1876; active = well fitted curve in the direction sought with a large enough effect; an effect the other way counts as inactive or inconclusive; also: potency is read from the fitted curve at half-maximal effect).
Assay [14] can be described thus: Validation screen for inhibitors of Lassa infection (AID 463096). Also: % is scaled to controls: 0 for no effect and ±100 for the full control effect.
Assay [15] in a line: qHTS for Inhibitors of ATXN expression: Validation (AID 588378; active = well fitted curve in the direction sought with a large enough effect; an effect the other way counts as inactive or inconclusive; also: % is scaled to controls: 0 for no effect and ±100 for the full control effect; nearly all actives have a fitted effect of over 75% in size). The gist of the method: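 Luminescence from an ATXN2-FFLuc reporter in HEK293 cells served as read-out after 24 h compound treatment at 37 degrees C; CellTiter-Fluor fluorescence was recorded first to assess viability.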
The target in assay [16] is Peroxisome proliferator-activated receptor delta (Homo sapiens) (UniProt Q03181). Put plainly: qHTS assay for small molecule agonists of peroxisome proliferator-activated receptor delta signaling (AID 588534).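 Also: 0% = DMSO basal wells and 100% = positive control agonist at 10 µM.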 In short, it runs like this: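 Agonist-mode beta-lactamase reporter readout (CCF4 dye, 2 h at RT) after 18 h at 37 °C exposure to a titration; Hill-equation fitting gave EC50 and maximal response.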

A short description of assay [17]: qHTS assay for small molecule activators of the p53 signaling pathway (AID 651743; active = well fitted activation curve with a large enough effect in the signal ratio, not every such curve was filed as active; the % refers to the signal ratio; also: potency is read from the fitted curve at half-maximal effect). To be noted: HCT-116 p53RE-bla, beta-lactamase FRET ratio, 16 h; activation: stronger effect = higher value. In short, it runs like this:
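Following 16 hours of compound exposure at 37 C, HCT-116 cells bearing the p53RE-bla reporter were loaded with LiveBLAzer B/G FRET substrate for 2 hours at room temperature and fluorescence intensity was recorded.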

Assay [18] can be described thus: qHTS assay to identify small molecules that stimulate interleukin-8 (IL-8) secretion (AID 651758; active = well fitted activation curve with a large enough effect in the signal ratio; the % refers to the signal ratio; also: potency is read from the fitted curve at half-maximal effect). The gist of the method: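 Compounds are added to THP-1 cells (2000 per well) and left 16 hrs at 37 C. A labeled anti-IL-8 antibody pair is then added, and IL-8 secretion is measured by time-resolved FRET after 1-3 hrs at room temperature.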
For assay [19], the target named is Nuclear receptor ROR-gamma (Homo sapiens) (UniProt P51449). Put plainly: qHTS assay for small molecule antagonists of the retinoid-related orphan receptor gamma (ROR-gamma) signaling pathway (AID 651802; active = well fitted curve in the direction sought with a large enough effect; an effect the other way counts as inactive or inconclusive; also: potency is read from the fitted curve at half-maximal effect; nearly all actives have a fitted effect of over 60% in size). In short, it runs like this: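 Luminescence (One-Glo, 30 min RT) measured 16 h after compound addition and doxycycline induction at 37C. Reporter: RORE-luciferase under TET-inducible ROR-gamma in CHO cells.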

Assay [20] deals with Arylsulfatase A (Homo sapiens) (UniProt P15289). Put plainly: qHTS screen for enhancers of Arylsulfatase A (ASA1): LOPAC Validation Assay (AID 720538; active = well fitted curve in the direction sought with a large enough effect; an effect the other way counts as inactive or inconclusive; also: 0% is about no effect). In short, it runs like this: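 SV40-transformed skin fibroblasts from an MLD patient (ASA-I179S) were treated with compounds for 48h at 37 degree C, then lysed with 0.5mM pNCS final substrate for 14h at room temperature; NaOH stop, fluorescence read (Ex=525 nm; Em=598 nm).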
Chain of Arylsulfatase A (Homo sapiens) (P15289 whole entry, looked up): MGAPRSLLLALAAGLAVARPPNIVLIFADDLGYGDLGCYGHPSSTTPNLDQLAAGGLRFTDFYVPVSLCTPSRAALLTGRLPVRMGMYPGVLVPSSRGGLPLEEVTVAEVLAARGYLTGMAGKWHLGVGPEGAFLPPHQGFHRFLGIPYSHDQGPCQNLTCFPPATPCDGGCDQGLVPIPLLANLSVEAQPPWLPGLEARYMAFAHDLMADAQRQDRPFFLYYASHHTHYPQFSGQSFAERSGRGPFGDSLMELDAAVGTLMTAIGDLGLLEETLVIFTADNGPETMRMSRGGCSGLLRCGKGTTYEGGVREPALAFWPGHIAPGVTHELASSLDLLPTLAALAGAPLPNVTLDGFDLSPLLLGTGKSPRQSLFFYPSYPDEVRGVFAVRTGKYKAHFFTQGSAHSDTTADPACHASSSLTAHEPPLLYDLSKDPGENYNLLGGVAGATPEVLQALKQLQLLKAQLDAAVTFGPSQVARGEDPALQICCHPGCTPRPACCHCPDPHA

Chain of Nucleoprotein (Lymphocytic choriomeningitis virus (strain Armstrong)) (P09992 whole entry, looked up): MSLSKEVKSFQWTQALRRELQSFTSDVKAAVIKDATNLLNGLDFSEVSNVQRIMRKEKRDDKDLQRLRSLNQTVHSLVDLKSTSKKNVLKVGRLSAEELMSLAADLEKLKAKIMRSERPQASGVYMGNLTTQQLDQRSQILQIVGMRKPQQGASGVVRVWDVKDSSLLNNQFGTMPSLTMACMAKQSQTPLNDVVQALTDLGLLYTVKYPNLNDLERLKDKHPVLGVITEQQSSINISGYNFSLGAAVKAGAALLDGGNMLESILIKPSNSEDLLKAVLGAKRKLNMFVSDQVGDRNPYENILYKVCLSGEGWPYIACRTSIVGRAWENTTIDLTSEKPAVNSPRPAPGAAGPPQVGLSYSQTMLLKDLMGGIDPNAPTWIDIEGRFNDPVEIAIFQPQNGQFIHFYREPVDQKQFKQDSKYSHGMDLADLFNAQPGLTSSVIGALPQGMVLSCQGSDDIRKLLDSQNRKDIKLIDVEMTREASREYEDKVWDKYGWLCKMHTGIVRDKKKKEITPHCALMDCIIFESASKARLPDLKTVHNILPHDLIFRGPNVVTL
Chain of Alpha-galactosidase (Coffea arabica) (Q42656 whole entry, looked up): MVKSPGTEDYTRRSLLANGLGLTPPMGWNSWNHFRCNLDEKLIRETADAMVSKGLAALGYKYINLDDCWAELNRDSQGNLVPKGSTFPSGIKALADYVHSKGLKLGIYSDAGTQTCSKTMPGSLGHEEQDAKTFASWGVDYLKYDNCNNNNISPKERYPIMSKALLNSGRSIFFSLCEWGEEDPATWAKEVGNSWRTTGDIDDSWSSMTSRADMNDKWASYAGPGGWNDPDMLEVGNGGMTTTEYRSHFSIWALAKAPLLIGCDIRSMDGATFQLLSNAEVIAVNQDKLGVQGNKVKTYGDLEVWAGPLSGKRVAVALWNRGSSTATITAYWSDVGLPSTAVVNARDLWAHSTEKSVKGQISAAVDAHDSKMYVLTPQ
Chain of Peroxisome proliferator-activated receptor delta (Homo sapiens) (Q03181 whole entry, looked up): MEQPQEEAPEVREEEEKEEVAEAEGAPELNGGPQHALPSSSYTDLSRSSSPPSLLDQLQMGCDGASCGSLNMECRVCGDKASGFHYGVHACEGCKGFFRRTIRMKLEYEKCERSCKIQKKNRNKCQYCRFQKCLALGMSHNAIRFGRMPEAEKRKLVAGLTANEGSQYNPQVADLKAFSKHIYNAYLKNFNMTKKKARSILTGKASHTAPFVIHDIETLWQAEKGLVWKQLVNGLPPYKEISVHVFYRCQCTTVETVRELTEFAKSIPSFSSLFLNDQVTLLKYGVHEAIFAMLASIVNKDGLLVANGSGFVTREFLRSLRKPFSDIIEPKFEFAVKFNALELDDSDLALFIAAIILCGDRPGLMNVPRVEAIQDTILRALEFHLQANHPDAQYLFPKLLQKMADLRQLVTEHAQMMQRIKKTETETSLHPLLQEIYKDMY
Chain of Nuclear receptor ROR-gamma (Homo sapiens) (P51449 whole entry, looked up): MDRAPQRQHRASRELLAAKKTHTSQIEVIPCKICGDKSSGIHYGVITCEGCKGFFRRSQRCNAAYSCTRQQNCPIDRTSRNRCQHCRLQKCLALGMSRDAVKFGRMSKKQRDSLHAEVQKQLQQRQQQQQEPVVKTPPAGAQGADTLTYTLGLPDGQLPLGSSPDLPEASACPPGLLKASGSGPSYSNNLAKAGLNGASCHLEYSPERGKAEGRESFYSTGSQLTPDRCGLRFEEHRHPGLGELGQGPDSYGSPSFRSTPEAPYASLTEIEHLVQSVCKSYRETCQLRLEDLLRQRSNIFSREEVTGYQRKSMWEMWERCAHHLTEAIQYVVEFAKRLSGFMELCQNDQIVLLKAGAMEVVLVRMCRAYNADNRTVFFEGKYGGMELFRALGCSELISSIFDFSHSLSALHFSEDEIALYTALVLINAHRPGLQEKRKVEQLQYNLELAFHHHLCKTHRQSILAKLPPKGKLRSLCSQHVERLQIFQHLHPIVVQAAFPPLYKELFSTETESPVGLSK

In the case of `FC(F)(F)c1ccc(Nc2nc3ccc(Oc4ccnc(-c5ncc(C(F)(F)F)[nH]5)c4)cc3[nH]2)cc1`, the Potency in [1] is 6.11 µM (active); in [2], 1.37 µM (active); in assay [3] it was 3.85 µM (active); in assay [5], 31.6 µM (active). Besides, the Potency result in [4] is “inactive”.

Regarding `Cc1ccc(S(=O)(=O)Nc2nc3ccccc3nc2Nc2ccc3nsnc3c2)cc1`, the results for the Potency in assay [1], in [2] and in [3] were 1.06 µM (active), 2.11 µM (active) and 1.33 µM (active), respectively. The Potency entry in [4] is “inactive”. For the same molecule, the activity change, negative = inhibition in assay [5] was -18.1% [at 27.1 µM].

Regarding `COc1ccc2c(c1OC)C(=O)OC2[C@H]1c2c(cc3c(c2OC)OCO3)CCN1C` (some centres not stated), the molecule was called inactive in assay [6] and in [7]. Also, the Potency was 1.53 µM (active) in assay [1], 1.53 µM (active) in assay [2] and 1.37 µM (active) in [3]. In assay [4], the Potency entry was “inactive”.

Consider `CO[C@@H]1[C@@H](O)[C@H](O)[C@@H](n2c3c(Cl)cccc3c3c4c(c5c6cccc(Cl)c6[nH]c5c32)C(=O)NC4=O)O[C@@H]1CO`, for which the Potency in assay [1] is 1.93 µM (active); in [2], 2.43 µM (active); in assay [3], 3.06 µM (active).

Take `Cc1nc2c([nH]1)CCN(C(=O)c1ccc(NC(=O)c3ccccc3-c3ccccc3)cc1)c1ccccc1-2`: the Potency result in assay [1], in assay [2] and in [4] was “inactive” throughout. Besides, the molecule was classed as inactive in [8] and in assay [9].

For the molecule `Cc1cnc(NC(=O)Nc2cc(Br)c(C)cc2OC[C@@H]2CNCCO2)cn1`, the Potency in assay [1] is 2.43 µM (active); in assay [2], 10.9 µM (active); in [5], 10 µM (active).

`CC[n+]1c(/C=C/C=C2/N(C)c3ccccc3C2(C)C)sc2ccccc21`: the result in [10] was inactive. For the same molecule, the Potency in assay [1] was 1.58 µM (active); in assay [2], 0.708 µM (active).

For `CCN1CCCC1=O`, the Potency entry in assay [1], in assay [2], in [11], in assay [12], in assay [4] and in [5] was “inactive” each time. Further, the call in assay [8] and in [9] was inactive.

Take `NC(=O)c1ncn([C@@H]2O[C@H](CO)[C@@H](O)[C@H]2O)n1`: the result in assay [6], in assay [7], in assay [10], in assay [8] and in assay [9] was inactive. Besides, the Potency in assay [13] is 8.91 µM (active); in assay [17], 31.6 µM (active); in assay [18] it was 66.8 µM (active); in [19], 18.8 µM (active). For the same molecule, the Potency result in assay [14], in [15], in assay [16], in [20], in assay [1] and in assay [2] was “inactive” throughout. The Potency result in [11], in assay [12] and in assay [4] was “inactive” each time. Moreover, the activity change, negative = inhibition in assay [5] is -11.7%.
